Hits are enriched below; roughly 1.1% of the tested compounds scored in any of these assays.
NR2F2 inh = NR2F2 (human) inhibition, primary screen; 0.7% of 370,000 active; P24468; AID 686940; inhibition, % at 8.6 µM; HEK293T NGFI-A luciferase reporter, luminescence;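 active means inhibition above a per-plate cutoff, mean inhibition of test wells between control levels plus 3 SD, cut at about 38% in these data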;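 further: cells cotransfected with COUP-TFII expression vector driving the NGFI-A reporter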
NR5A2 inv ag = suppresses constitutive activity of human LRH-1. 0.13% of 360,000 active. HEK293T StAR-luciferase reporter, LRH-1 transfected, 24 h. inhibition, % at 3.6 µM;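 active means inhibition above the mean inhibition of all tested compounds plus 3 SD, cut at about 73% in these data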
NCOA1 inh = human NCOA1 inhibition | AID 588354 | Q15788 | 0.12% of 360,000 active | HEK293 GAL4-SRC1 luciferase reporter, luminescence | inhibition, % at 3.6 µM;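 active means inhibition above the campaign mean plus 3 SD, with each screening campaign given its own cutoff, cut at about 60% in these data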
SRC2 inh = inhibits human steroid receptor coactivator 2. 0.17% of 370,000 active. Q15596. HEK293 GAL4-SRC2 luciferase reporter, luminescence. inhibition, % at 9 µM;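 active means inhibition above the mean inhibition of all tested compounds plus 3 SD, set per campaign, cut at about 52% in these data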
SRC3 inh = inhibits human SRC3 coactivator; inhibition, % at 3.6 µM; Q9Y6Q9; AID 588352; 0.17% of 360,000 active; HEK293 GAL4-SRC3 luciferase reporter, luminescence;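 active means inhibition above a per-campaign cutoff, the mean of all compounds plus 3 SD, cut at about 60% in these data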;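 further: higher means less SRC3-driven luciferase light from the GAL4 reporter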
GalR3 antagonist = human GalR3 antagonism; O60755; HEK293 GalR3-CNG cAMP membrane potential fluorescence; galR3 body fused to GalR1 C-terminus; inhibition, % at 3 µM; 0.44% of 360,000 active; AID 651719;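 active means inhibition above the screen-wide average plus 3 SD, cut at about 13% in these data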;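 further: forskolin and galanin both at EC90 stimulate the cells; cAMP rise reported by CNG channel membrane potential dye signal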
Target sequence (O60755 1-299 limits assumed): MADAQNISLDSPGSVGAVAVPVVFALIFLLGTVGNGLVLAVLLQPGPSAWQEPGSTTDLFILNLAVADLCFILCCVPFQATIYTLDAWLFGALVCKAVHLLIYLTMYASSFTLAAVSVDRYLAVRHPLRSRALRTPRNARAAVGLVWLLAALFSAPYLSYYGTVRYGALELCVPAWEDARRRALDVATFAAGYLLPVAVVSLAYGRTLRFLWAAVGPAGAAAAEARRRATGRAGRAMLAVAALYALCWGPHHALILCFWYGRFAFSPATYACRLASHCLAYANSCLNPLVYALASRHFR
Gal4-VP16 ctr = inhibits VP16 reporter, flagging COUP-TFII antagonist hits. inhibition, % at 8.5 µM. shares compounds with NR2F2 inh. HEK293 Gal4-VP16 luciferase reporter, luminescence. 25% of 2,500 active; in the data active means inhibition above about 13%
COUP-TFII conf = confirmation of human COUP-TFII (NR2F2) inhibitors. inhibition, % at 8.5 µM. shares compounds with NR2F2 inh. 45% of 2,500 active. HEK293 NGFI-A luciferase reporter, luminescence;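 active means mean inhibition over three repeats above a set limit taken from the earlier primary screen, cut at about 38% in these data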
Hits are given with their value; – = inactive; · = not tested or not shown.

SMILES | NR2F2 inh | NR5A2 inv ag | NCOA1 inh | SRC2 inh | SRC3 inh | GalR3 antagonist | Gal4-VP16 ctr | COUP-TFII conf
C[C@@H](NC(=O)C[C@H]1CC[C@H]2[C@@H](COc3ccc(NC(=O)Nc4ccccc4)cc3C(=O)N2C)O1)c1ccccc1 | – | · | · | – | · | · | · | ·
Cc1ccc(NC(=O)C(C)c2cccc(C(=O)c3ccccc3)c2)cc1O (stereo unspecified) | 48 | – | – | – | – | – | – | –
COc1ccc(CNS(=O)(=O)/C=C/c2ccccc2CNC(=O)OC(C)(C)C)cc1 | – | · | · | – | · | · | · | ·
COc1ccc(-c2cc(C(=O)Nc3cccc(O)c3)no2)cc1 | 50 | – | – | – | – | – | – | –
COC(=O)C1CN(Cc2ccc(F)cc2)CCS(=O)(=O)N1Cc1cn(Cc2ccccc2)nn1 (stereo unspecified) | – | · | · | – | · | · | · | ·
Cc1ccc(/C=C/C(=O)O)cc1S(=O)(=O)N1CCc2ccccc21 | – | – | – | – | – | – | · | ·
Cc1nc(-c2ccc3c(c2)OCCCO3)cs1 | – | – | – | – | – | – | · | ·
CCOc1ccccc1-n1c(SCC(=O)Nc2ccccc2C(=O)O)nc2ccccc2c1=O | 56 | – | – | – | – | – | 23 | –
Cc1nnsc1NC(=O)OCc1ccc(C(C)(C)C)cc1 | 56 | – | – | – | – | 36 | – | 38
OC[C@@H]1CN(Cc2ccc(-c3ccccc3)cc2)C[C@H](n2cnc3c(NCc4ccncc4)ncnc32)O1 | 59 | – | – | – | – | – | – | 39
O=C(N[C@H]1CCCc2c1cnn2-c1ccc(F)cc1F)c1ccccn1 | – | · | · | · | · | · | · | ·
FCCCOc1ccc(-c2nccc(-c3ccccn3)n2)cc1 | – | – | – | – | – | – | · | ·
CCCN(CCC)c1nc(-c2ccccn2)nc2ccccc12 | 57 | – | – | – | 64 | – | – | –
CCN=C1NN=C(c2cc(C)n(Cc3ccco3)c2C)CS1 | 73 | – | – | 71 | 62 | – | 21 | 92
CCC(C)(C)c1ccc(OCCCC[n+]2ccccc2)c(C(C)(C)CC)c1 | 54.1 | – | – | – | – | – | – | –
Oc1cc(O)cc(-c2cc3ccc(O)cc3o2)c1 | – | – | – | – | – | – | · | ·
CCN(CC)c1nc(-c2ccccn2)nc(-c2ccccc2)c1C#N | 41 | – | – | – | – | – | – | –
COc1ccc(-c2cc3nc(NCc4ccc(N(C)C)cc4)n(C)c(=O)c3s2)cc1OC | 39 | – | – | – | – | – | – | 56
COc1ccc(NC(=O)CCOc2cc(C)ccc2C)cc1S(=O)(=O)N1CCCCC1 | 41 | – | – | – | – | – | – | –
COc1ccc(/C=N\NC(=O)CN2CCN(Cc3ccccc3)CC2)cc1OCc1ccccc1 | – | · | · | – | · | · | · | ·
O=S1(=O)c2ccc(Br)cc2OCCC2CCCCN21 (stereo unspecified) | – | · | · | – | · | – | · | ·
O=S1(=O)c2c(cccc2N2CCSCC2)Oc2ccccc2CN1Cc1cn(Cc2ccccc2C(F)(F)F)nn1 | – | · | · | – | · | · | · | ·
CN1/C(=C\C(=O)C[n+]2ccc3ccccc3c2)C(C)(C)c2ccccc21 | 78.8 | – | – | – | – | – | 16.8 | 52.0
O=C(OCCN1CCN(C2CN(Cc3cn(Cc4ccc([N+](=O)[O-])cc4)nn3)S(=O)(=O)C2)CC1)c1cc2ccccc2o1 (stereo unspecified) | – | · | · | – | · | · | · | ·
O=C(c1ccc(-c2ccccc2)cc1)c1ccccc1C(=O)N1CCOCC1 | – | – | – | – | – | – | · | ·
CNC1=C(N(C(C)=O)c2ccc(Br)cc2)C(=O)c2ccccc2C1=O | 47.8 | 96.7 | 80.5 | – | 81.2 | – | 16.8 | –
COc1ccc(-n2c(SCc3nc4ccccc4[nH]3)nc3ccccc3c2=O)cc1 | – | · | · | – | · | · | · | ·
CN(C)S(=O)(=O)c1ccc2nc(NC(=O)c3cccnc3)sc2c1 | – | – | – | – | – | – | · | ·
COC(=O)N1C[C@H](OCc2ccccc2)[C@H]2C[C@@H]1c1ccccc1O2 | – | · | · | – | · | – | · | ·
O=C(OC12CCCN(C1)/C(=C/c1ccccc1)C2)c1ccccc1 (stereo unspecified) | – | · | · | – | · | · | · | ·

Assay outcomes (PubChem)
